Results as given in PubChem BioAssay (Tox21).
Results filed as inconclusive are left out. A call without a number means that no potency is given here. Values without a mark were called inactive. Calls of active or inactive are those of the source. Unless noted, the call rests on the fitted dose curve; in most records, active means well fitted curve in the direction sought with a large enough effect in the repeat runs; inconclusive means weak or mixed curves; inactive means no such curve, though single readings can be large; an effect the other way counts as inactive or inconclusive.

Experiments:
[1] = qHTS assay to identify small molecule antagonists of the estrogen related receptor (ERR) signaling pathway from Tox21 library - cell viability counter screen (AID 1224834); further: nearly all actives have a fitted effect of over 30% in size
In short: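 In this quantitative HTS format, ERR cells receive compounds in DMSO and are incubated for 17.5 h at 37 C. Live-cell protease activity is then detected with CellTiter-Fluor.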

[2] = target: Luciferin 4-monooxygenase (Photinus pyralis) (UniProt P08659); assay: qHTS assay to identify small molecule inhibitors of firefly luciferase (AID 1224835); further: nearly all actives have a fitted effect of over 25% in size
In short: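 Inhibition of purified Photinus luciferase is measured by luminescence. Substrate levels (D-luciferin, ATP) sit at their KM values. Each compound is tested in a concentration series.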

[3] = qHTS assay to identify small molecule agonists of the constitutive androstane receptor (CAR) signaling pathway - cell viability counter screen (AID 1224836); further: nearly all actives have a fitted effect of over 45% in size
In short: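 HepG2-CYP2B6-hCAR, 2500 cells/well, 4 h pre-incubation; cpd 15 conc + PK11195 0.75 uM final; 23 h, 37 C/5% CO2; CellTiter-Fluor, fluorescence.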

[4] = qHTS assay to identify small molecule antagonists of the constitutive androstane receptor (CAR) signaling pathway - cell viability counter screen (AID 1224837); further: nearly all actives have a fitted effect of over 45% in size
In short: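 In quantitative HTS format, compounds at 15 concentrations were applied to HepG2 cells double-transfected with hCAR and CYP2B6-2.2kb under 50 nM CITCO stimulation; live-cell protease activity was read after 23 hr via CellTiter-Fluor.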

[5] = target: Nuclear receptor subfamily 1 group I member 3 (Homo sapiens) (UniProt Q14994); assay: qHTS assay to identify small molecule antagonists of the constitutive androstane receptor (CAR) signaling pathway (AID 1224838); further: nearly all actives have a fitted effect of over 40% in size
In short: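 CITCO-stimulated (50 nM final) HepG2 cells stably transfected with hCAR and CYP2B6-2.2kb luciferase were exposed to compounds at 15 concentrations for 24 h at 37 C/5% CO2. A luciferase reagent was added and luminescence recorded after 30 min.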

[6] = target: Nuclear receptor subfamily 1 group I member 3 (Homo sapiens) (UniProt Q14994); assay: qHTS assay to identify small molecule agonists of the constitutive androstane receptor (CAR) signaling pathway (AID 1224839); further: nearly all actives have a fitted effect of over 15% in size
In short: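 HepG2-CYP2B6-hCAR cells, 2500/well, 4 h pre-incubation; compounds 15 conc.; PK11195 0.75 uM final; 24 h, 37 C/5% CO2; ONE-Glo luciferase read.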

[7] = qHTS assay to identify small molecule antagonists of the estrogen related receptor signaling pathway with the pleiotropic PPARgamma coactivator (PGC) from Tox21 10K library - cell viability counter screen (AID 1224840; active means well fitted cell-killing curve with a large enough effect in the repeat runs, not every such curve was filed as active; further: nearly all actives have a fitted effect of over 40% in size)
In short: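 Viability counter screen, PGC/ERR cells: 17.5 h compound exposure at 37 C, CellTiter-Fluor fluorescence endpoint.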

[8] = target: Thyrotropin receptor (Homo sapiens) (UniProt P16473); assay: qHTS assay to identify small molecule agonists of the thyroid stimulating hormone receptor (TSHR) signaling pathway (AID 1224843; calls by dose curve; further: nearly all actives have a fitted effect of over 45% in size)
In short: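 Agonist activity read as cAMP rise via d2/cryptate HTRF competition, 1 h room-temperature detection, in HEK293 cells expressing TSHR. Fifteen-point titrations, each run in triplicate, with a 30 min room-temperature incubation beforehand.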

[9] = qHTS assay to identify small molecule agonists of the estrogen related receptor signaling pathway with the pleiotropic PPARgamma coactivator (PGC) from Tox21 10K library (AID 1224842); further: nearly all actives have a fitted effect of over 15% in size
In short: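 Luminescence from One-Glo (30 min, room temperature) measured after PGC/ERR cells had 18 h at 37 C with pinned compound (23 nL in DMSO). Cells had been seeded at 2,000 per well and pre-incubated 6 h.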

[10] = qHTS assay to identify small molecule antagonists of the estrogen related receptor signaling pathway with the pleiotropic PPARgamma coactivator (PGC) from Tox21 10K library (AID 1224841; call rule not given here; further: actives are mostly falling curves and most rising ones were filed inactive; nearly all actives have a fitted effect of over 50% in size)
In short: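 In the PGC/ERR line, DMSO solutions of test chemicals are pin-delivered to 2,000 cells/well six hours after dispensing. Following eighteen hours' incubation, One-Glo reagent is added and luminescence recorded.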
Potency means the concentration at half of the fitted maximal effect.

Thyrotropin receptor (Homo sapiens), sequence (P16473 whole entry, looked up): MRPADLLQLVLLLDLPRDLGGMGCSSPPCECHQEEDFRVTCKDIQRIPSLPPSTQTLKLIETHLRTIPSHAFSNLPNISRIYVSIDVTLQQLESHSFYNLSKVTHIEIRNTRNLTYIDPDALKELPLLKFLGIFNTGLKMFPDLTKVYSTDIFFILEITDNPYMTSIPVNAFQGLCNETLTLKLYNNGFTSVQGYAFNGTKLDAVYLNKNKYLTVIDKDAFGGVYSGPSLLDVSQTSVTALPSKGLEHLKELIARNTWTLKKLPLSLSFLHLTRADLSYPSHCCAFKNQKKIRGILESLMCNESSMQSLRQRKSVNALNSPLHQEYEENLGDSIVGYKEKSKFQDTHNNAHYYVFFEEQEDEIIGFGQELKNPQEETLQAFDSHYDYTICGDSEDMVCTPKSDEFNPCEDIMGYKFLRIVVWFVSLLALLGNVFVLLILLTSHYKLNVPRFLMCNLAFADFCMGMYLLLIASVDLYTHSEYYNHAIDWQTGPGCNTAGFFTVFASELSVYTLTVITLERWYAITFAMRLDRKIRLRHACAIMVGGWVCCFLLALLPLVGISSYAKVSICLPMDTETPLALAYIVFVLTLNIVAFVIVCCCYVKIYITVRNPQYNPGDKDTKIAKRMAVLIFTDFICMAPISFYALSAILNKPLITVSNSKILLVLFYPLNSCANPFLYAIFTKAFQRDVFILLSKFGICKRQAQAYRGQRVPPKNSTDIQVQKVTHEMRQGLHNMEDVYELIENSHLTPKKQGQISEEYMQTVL
Luciferin 4-monooxygenase (Photinus pyralis), sequence (P08659 whole entry, looked up): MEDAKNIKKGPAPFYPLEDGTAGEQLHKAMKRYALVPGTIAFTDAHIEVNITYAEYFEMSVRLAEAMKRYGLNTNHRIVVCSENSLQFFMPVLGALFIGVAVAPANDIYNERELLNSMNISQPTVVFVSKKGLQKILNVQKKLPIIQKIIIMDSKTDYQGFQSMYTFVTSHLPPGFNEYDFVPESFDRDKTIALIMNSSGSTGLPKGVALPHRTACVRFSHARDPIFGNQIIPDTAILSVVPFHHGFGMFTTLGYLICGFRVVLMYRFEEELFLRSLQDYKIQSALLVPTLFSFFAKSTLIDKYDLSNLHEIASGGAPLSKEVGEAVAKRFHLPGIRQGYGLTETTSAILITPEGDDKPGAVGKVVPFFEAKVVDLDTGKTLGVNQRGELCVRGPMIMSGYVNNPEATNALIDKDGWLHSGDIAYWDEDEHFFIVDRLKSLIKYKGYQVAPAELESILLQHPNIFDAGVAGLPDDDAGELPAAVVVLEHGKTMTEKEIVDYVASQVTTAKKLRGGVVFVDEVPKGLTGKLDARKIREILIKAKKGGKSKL
Nuclear receptor subfamily 1 group I member 3 (Homo sapiens), sequence (Q14994 whole entry, looked up): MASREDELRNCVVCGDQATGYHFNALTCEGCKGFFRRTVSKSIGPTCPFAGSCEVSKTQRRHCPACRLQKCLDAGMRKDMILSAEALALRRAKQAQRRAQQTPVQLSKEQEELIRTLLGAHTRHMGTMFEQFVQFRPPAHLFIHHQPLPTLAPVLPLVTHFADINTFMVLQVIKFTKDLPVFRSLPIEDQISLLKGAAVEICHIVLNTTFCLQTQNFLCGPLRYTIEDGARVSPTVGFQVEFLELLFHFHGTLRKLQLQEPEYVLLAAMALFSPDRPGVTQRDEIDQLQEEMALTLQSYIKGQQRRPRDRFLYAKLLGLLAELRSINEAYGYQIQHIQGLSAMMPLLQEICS

CC(=O)NO
Potency [1]: inactive
Potency [2]: inactive
Potency [3]: inactive
Potency [4]: inactive
Potency [5]: inactive
Potency [6]: inactive
Potency [7]: inactive
Potency [8]: inactive

CCC(Cl)CCC(Cl)C(Cl)CC(Cl)C(Cl)C(Cl)CCl (centres undefined)
Potency [1]: inactive
Potency [2]: inactive
Potency [3]: inactive
Potency [4]: inactive
Potency [5]: inactive
Potency [6]: inactive
Potency [7]: inactive
Potency [9]: inactive
Potency [8]: inactive

CC(C)=CCC/C(C)=C/CC/C(C)=C/CO
Potency [1]: inactive
Potency [2]: inactive
Potency [3]: inactive
Potency [4]: inactive
Potency [5]: inactive
Potency [7]: inactive

CCCCc1ncc(/C=C(\Cc2cccs2)C(=O)O)n1Cc1ccc(C(=O)O)cc1
Potency [1]: inactive
Potency [2]: inactive
Potency [3]: inactive
Potency [4]: inactive
Potency [6]: inactive
Potency [7]: inactive

C[C@H]1C[C@H]2[C@@H]3CCC4=CC(=O)C=C[C@]4(C)[C@@]3(Cl)[C@@H](O)C[C@]2(C)[C@@]1(O)C(=O)CO
Potency [1]: inactive
Potency [2]: inactive
Potency [3]: inactive
Potency [4]: inactive
Potency [5]: inactive
Potency [6]: inactive
Potency [7]: inactive
Potency [9]: inactive
Potency [8]: inactive

CN(C)CCN(Cc1ccc(Cl)cc1)c1ccccn1
Potency [1]: inactive
Potency [2]: inactive
Potency [3]: inactive
Potency [4]: inactive
Potency [5]: inactive
Potency [6]: inactive
Potency [8]: inactive

CCN(CC)c1ccc2c(-c3ccccc3C(=O)O)c3ccc(=[N+](CC)CC)cc-3oc2c1
Potency [1]: 7.7 µM (active)
Potency [2]: 11.2 µM (active)
Potency [3]: 7.7 µM (active)
Potency [4]: 7.7 µM (active)
Potency [5]: inactive
Potency [7]: 17.2 µM (active)
Potency [10]: 43.3 µM (active)
Potency [9]: inactive

O=CC1CC=CCC1 (centres undefined)
Potency [1]: inactive
Potency [2]: inactive
Potency [3]: inactive
Potency [4]: inactive
Potency [5]: inactive
Potency [6]: inactive
Potency [7]: inactive
Potency [8]: inactive

O=C1c2ccccc2S(=O)(=O)N1CCCCN1CCN(c2ncccn2)CC1
Potency [1]: inactive
Potency [2]: inactive
Potency [3]: inactive
Potency [4]: inactive
Potency [5]: inactive
Potency [6]: inactive
Potency [7]: inactive
Potency [8]: inactive

CC(C)(C)Cl
Potency [1]: inactive
Potency [2]: inactive
Potency [3]: inactive
Potency [4]: inactive
Potency [5]: inactive
Potency [6]: inactive
Potency [7]: inactive
Potency [8]: inactive

CCCCCCCCCCO[C@@H]1O[C@H](CO)[C@@H](O)[C@H](O)[C@H]1O
Potency [1]: inactive
Potency [2]: inactive
Potency [3]: inactive
Potency [4]: inactive
Potency [6]: inactive
Potency [7]: inactive

O=C(O)c1ccc(-n2nc(-c3ccccc3O)nc2-c2ccccc2O)cc1
Potency [1]: 23.7 µM (active)
Potency [2]: inactive
Potency [3]: inactive
Potency [4]: inactive
Potency [6]: inactive
Potency [7]: inactive
Potency [10]: 10.6 µM (active)
Potency [9]: inactive

COc1ccc(-c2nc3ccc(C4=NNC(=O)CC4C)cc3[nH]2)cc1 (centres undefined)
Potency [1]: 13.3 µM (active)
Potency [2]: 8.71 µM (active)
Potency [3]: inactive
Potency [4]: inactive
Potency [5]: inactive
Potency [6]: 3.76 µM (active)
Potency [10]: inactive
Potency [9]: 8.41 µM (active)
Potency [8]: 9.44 µM (active)

Nc1ccccc1S(=O)(=O)c1ccccc1
Potency [1]: inactive
Potency [2]: inactive
Potency [3]: inactive
Potency [4]: inactive
Potency [5]: inactive
Potency [6]: 68.6 µM (active)
Potency [7]: inactive
Potency [9]: inactive

Cc1oc2c(NC(=O)c3c(Cl)cccc3Cl)cccc2c1C(C)(C)O
Potency [1]: 43.3 µM (active)
Potency [2]: inactive
Potency [3]: inactive
Potency [4]: inactive
Potency [5]: 5.45 µM (active)
Potency [6]: inactive
Potency [9]: inactive

c1cc(CCCc2ccncc2)ccn1
Potency [1]: inactive
Potency [2]: inactive
Potency [3]: inactive
Potency [4]: inactive
Potency [5]: inactive
Potency [6]: inactive
Potency [7]: inactive
Potency [9]: inactive
Potency [8]: inactive

CC1(c2ccccc2)OC(C(=O)O)=CC1=O (centres undefined)
Potency [1]: inactive
Potency [2]: inactive
Potency [3]: inactive
Potency [4]: inactive
Potency [5]: inactive
Potency [6]: inactive
Potency [8]: inactive

CC1CCC(=O)C1=O (centres undefined)
Potency [1]: inactive
Potency [2]: inactive
Potency [3]: inactive
Potency [4]: inactive
Potency [5]: inactive
Potency [6]: inactive
Potency [7]: inactive
Potency [8]: inactive

CCCCOC(=O)CCCCCCCC(=O)OCCCC
Potency [1]: inactive
Potency [2]: inactive
Potency [3]: inactive
Potency [4]: inactive
Potency [6]: inactive
Potency [7]: inactive
Potency [10]: inactive
Potency [9]: inactive
Potency [8]: inactive

OC(C#CCN1CCCC1)(c1ccccc1)c1ccccc1
Potency [1]: inactive
Potency [2]: inactive
Potency [3]: inactive
Potency [4]: inactive
Potency [7]: inactive
Potency [10]: inactive
Potency [9]: inactive
Potency [8]: inactive

CCC(C)c1cc(C(C)(C)C)c(O)c(C(C)(C)C)c1 (centres undefined)
Potency [1]: inactive
Potency [2]: inactive
Potency [3]: inactive
Potency [4]: inactive
Potency [7]: inactive

N=c1ccn2c(n1)O[C@H]1[C@H](O)[C@@H](CO)O[C@H]12
Potency [1]: inactive
Potency [2]: inactive
Potency [3]: inactive
Potency [4]: inactive
Potency [7]: inactive
Potency [10]: inactive
Potency [9]: inactive
Potency [8]: inactive

OCc1cc(C(O)CNCCCCCCOCCCCc2ccccc2)ccc1O (centres undefined)
Potency [1]: 10.6 µM (active)
Potency [2]: inactive
Potency [3]: 10.6 µM (active)
Potency [4]: 13.3 µM (active)
Potency [7]: inactive
Potency [10]: inactive
Potency [9]: inactive

CCCCNc1ccc(C(=O)OCCOCCOCCOCCOCCOCCOCCOCCOCCOC)cc1
Potency [1]: inactive
Potency [2]: inactive
Potency [3]: inactive
Potency [4]: inactive
Potency [6]: inactive
Potency [7]: inactive
Potency [10]: inactive
Potency [9]: inactive
Potency [8]: inactive

Nc1cccc(S(=O)(=O)c2cccc(N)c2)c1
Potency [1]: inactive
Potency [2]: inactive
Potency [3]: inactive
Potency [4]: inactive
Potency [6]: inactive
Potency [7]: inactive
Potency [10]: inactive
Potency [9]: inactive
Potency [8]: inactive
